Measured values: the supplement of paper PMC3484114
± gives the standard deviation.

Each compound was assayed on OVCAR-3-derived ovarian cancer stem-like cells (spheroids) (assay: cell growth relative to untreated control; higher = more growth (less inhibition)). Details: 2.29 µM; 96 h.
How it was run: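 OVCAR-3 spheroid-derived stem-like cells were trypsin-dissociated, seeded at 50,000 cells/mL in stem cell medium in ultra-low attachment 96-well plates and preincubated 24 h. Compounds were then added at 2.29 uM for 96 h at 37°C, 5% CO2, in 4 replicate wells. Viability was read as TOX8 resazurin fluorescence (ex 560/em 590 nm) after 4 h. Percent growth was calculated relative to untreated wells after blank subtraction and Grubbs outlier removal.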

Structure (SMILES)	cell growth [%]
COc1ccc(C(=O)/C(Br)=C\C(=O)O)cc1	75.5 ± 16
[Cl][Pt+2][Cl].[NH-]C1CCCCC1[NH-] (configuration not stated)	98.5 ± 28
Cc1ccc(CC2(OCCN(C)C)CCC(C(C)(C)C)CC2)cc1 (configuration not stated)	82.2 ± 24
CN1CCC23c4ccccc4NC1C21CCN(C)C3Nc2ccccc21	118 ± 10
O/N=C(\CC(O)(C(F)(F)F)C(F)(F)F)c1cccc(Cl)c1	87.8 ± 16
Cc1c2oc3c(C)ccc(C(=O)N[C@@H]4C(=O)N[C@H](C(C)C)C(=O)N5CCC[C@H]5C(=O)N(C)CC(=O)N(C)[C@@H](C(C)C)C(=O)O[C@@H]4C)c3nc-2c(C(=O)N[C@@H]2C(=O)N[C@H](C(C)C)C(=O)N3CCC[C@H]3C(=O)N(C)CC(=O)N(C)[C@@H](C(C)C)C(=O)O[C@@H]2C)c(N)c1=O	8.44 ± 3.9
Cc1ccccc1NC(=O)C(=O)C(c1cnc2ccc([N+](=O)[O-])cc2n1)[N+](=O)[O-] (configuration not stated)	112 ± 25
COc1cc2c3c(n(C)c(=O)c2cc1OC)-c1cc2c(cc1C3=O)OCO2	101 ± 38
CC[n+]1c(-c2ccccc2)c2cc(N)ccc2c2ccc(N)cc21	15 ± 9.7
C[C@]12CC[C@@H]3c4ccccc4CC[C@H]3[C@@H]1CC[C@@H]2O	229 ± 23
CC1=C(C(=O)NCc2ccccc2)C(c2ccccc2O)C(C(=O)NCc2ccccc2)=C(C)N1	76.9 ± 12
COC(=O)[C@@H]1[C@H](O)[C@H](C)[C@H](O)[C@H](C)/C=C\C=C(/C)C(=O)Nc2c(C)c(OC(C)=O)c3c(c2O)C(=O)C(C)=C2OCOC(=C23)/C(C)=C/[C@@](C)(O)[C@H](O)[C@@H](C)[C@H]1OC(C)=O	110 ± 22
C(=C/c1nc2ccccc2o1)/c1ccc2c(c1)OCO2	94 ± 16
COc1ccc(C=CC(=O)Oc2cc(O)cc(O)c2)cc1	99.6 ± 16
COC1(O)C(=O)c2ccccc2OC1(OC)c1ccccc1 (configuration not stated)	118 ± 26
COc1cc(C(C)c2cc3c(cc2OCCO)OCO3)cc(OC)c1OC (configuration not stated)	24.7 ± 6.7
CO[C@@H]1[C@@H](OC(=O)c2ccc(C)[nH]2)[C@@H](O)[C@H](Oc2ccc3c(O)c(NC(=O)c4c[nH]c(C(=O)Nc5c(O)c6ccc(O[C@@H]7OC(C)(C)[C@H](OC)[C@@H](OC(=O)c8ccc(C)[nH]8)[C@H]7O)c(C)c6oc5=O)c4C)c(=O)oc3c2C)OC1(C)C	100 ± 22
Nc1ccc2cc3ccc(N)cc3nc2c1	25.8 ± 6.4
Clc1ccccc1C(c1ccccc1)(c1ccccc1)n1ccnc1	106 ± 13
Oc1[nH]c2ccccc2c1N=Nc1nc(-c2ccc(Br)cc2)cs1	81.5 ± 29
O=C(Nc1ccc2c(c1)oc(=O)c1ccccc12)C(Cl)Cl	10.2 ± 2.1
COc1cccc2c1C(=O)c1c(O)c3c(c(O)c1C2=O)C[C@@](O)(C(C)=O)C[C@@H]3O[C@@H]1C[C@@H](N(C)C)[C@@H](O)[C@@H](C)O1	26.5 ± 25
